{"source": "PubChem BioAssay AID1159580", "about": "(chemical genetic matrix, 2015)", "test": "chemical genetic growth profiling, strain panel (AID 1159580);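 also: tested at 20 µM; growth read once vehicle control cultures reached saturation at 30 °C; 1 = growth at the plate median or of vehicle wells; lower values mean less growth of the strain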", "settings": "S. cerevisiae deletion strains, growth OD", "note": "Out of some 5,500 compounds screened, about 2,000 (36%) were called active. Inconclusive results (about 18%) are left out. The list shows a part of the results. A number with no mark means an inactive call. Rule as the data show it: active = normalized growth mostly below about 0.91 (no sharp cut-off); inconclusive = no clear call, values can overlap the other calls; inactive = mostly above about 0.92.", "data": [{"smiles": "CC(=O)Oc1c2c(c(CC=C(C)C)c3c1C(=O)C1=C[C@@H]4CC5C(C)(C)OC(C/C=C(\\C)C(=O)O)(C4=O)[C@@]15O3)OC(C)(CCC=C(C)C)C=C2", "note": "(stereo partly specified)", "values": [{"measurement": "normalized growth", "setting": "locus YAL021C, strain ccr4, hits give low values", "result": 0.99}, {"measurement": "normalized growth", "setting": "locus YAL026C, strain drs2, hits give low values", "result": 0.986}, {"measurement": "normalized growth", "setting": "locus YAL030W, strain snc1, hits give low values", "result": 0.977}, {"measurement": "normalized growth", "setting": "locus YBL061C, strain skt5, hits give low values", "result": 0.984}, {"measurement": "normalized growth", "setting": "locus YBR009C, strain hhf1, hits give low values", "result": 0.948}, {"measurement": "normalized growth", "setting": "locus YBR023C, strain chs3, hits give low values", "result": 0.962}, {"measurement": "normalized growth", "setting": "locus YBR171W, strain sec66, hits give low values", "result": 0.989}, {"measurement": "normalized growth", "setting": "locus YBR231C, strain swc5, hits give low values", "result": 0.953}, {"measurement": "normalized growth", "setting": "locus YBR279W, strain paf1, hits give low values", "result": 0.975}, {"measurement": "normalized growth", "setting": "locus YCL011C, strain gbp2, hits give low values", "result": 0.98}, {"measurement": "normalized growth", "setting": "locus YCL016C, strain dcc1, hits give low values", "result": 0.97}, {"measurement": "normalized growth", "setting": "locus YCL069W, strain vba3, hits give low values", "result": 0.991}, {"measurement": "normalized growth", "setting": "locus YCR088W, strain abp1, hits give low values", "result": 0.972}, {"measurement": "normalized growth", "setting": "locus YDL005C, strain med2, hits give low values", "result": 0.977}, {"measurement": "normalized growth", "setting": "locus YDL040C, strain nat1, hits give low values", "result": 0.978}, {"measurement": "normalized growth", "setting": "locus YDR001C, strain nth1, hits give low values", "result": 0.988}, {"measurement": "normalized growth", "setting": "locus YDR069C, strain doa4, hits give low values", "result": 0.933}, {"measurement": "normalized growth", "setting": "locus YDR137W, strain rgp1, hits give low values", "result": "0.551 (active)"}, {"measurement": "normalized growth", "setting": "locus YDR159W, strain sac3, hits give low values", "result": 0.975}, {"measurement": "normalized growth", "setting": "locus YDR195W, strain ref2", "result": 1.11}, {"measurement": "normalized growth", "setting": "locus YDR297W, strain sur2, hits give low values", "result": 0.969}, {"measurement": "normalized growth", "setting": "locus YDR334W, strain swr1, hits give low values", "result": 0.976}, {"measurement": "normalized growth", "setting": "locus YDR335W, strain msn5, hits give low values", "result": 0.994}, {"measurement": "normalized growth", "setting": "locus YDR392W, strain spt3, hits give low values", "result": "0.695 (active)"}, {"measurement": "normalized growth", "setting": "locus YEL003W, strain gim4, hits give low values", "result": 0.978}, {"measurement": "normalized growth", "setting": "locus YEL037C, strain rad23, hits give low values", "result": 0.99}, {"measurement": "normalized growth", "setting": "locus YEL061C, strain CIN8 (second series), hits give low values", "result": 1}, {"measurement": "normalized growth", "setting": "locus YER015W, strain faa2, hits give low values", "result": 0.989}, {"measurement": "normalized growth", "setting": "locus YER016W, strain bim1, hits give low values", "result": 0.971}, {"measurement": "normalized growth", "setting": "locus YER111C, strain swi4, hits give low values", "result": 0.99}, {"measurement": "normalized growth", "setting": "locus YER155C, strain BEM2 (second series), hits give low values", "result": 0.96}, {"measurement": "normalized growth", "setting": "locus YFR010W, strain ubp6, hits give low values", "result": 0.938}, {"measurement": "normalized growth", "setting": "locus YGL167C, strain pmr1, hits give low values", "result": 0.982}, {"measurement": "normalized growth", "setting": "locus YGL173C, strain kem1, hits give low values", "result": 0.97}, {"measurement": "normalized growth", "setting": "locus YGL227W, strain vid30, hits give low values", "result": 1}, {"measurement": "normalized growth", "setting": "locus YGL240W, strain doc1, hits give low values", "result": 0.983}, {"measurement": "normalized growth", "setting": "locus YGL253W, strain hxk2, hits give low values", "result": 0.989}, {"measurement": "normalized growth", "setting": "locus YHR013C, strain ard1, hits give low values", "result": 0.894}, {"measurement": "normalized growth", "setting": "locus YHR027C, strain rpn1, hits give low values", "result": 0.984}, {"measurement": "normalized growth", "setting": "locus YHR142W, strain chs7, hits give low values", "result": 0.939}, {"measurement": "normalized growth", "setting": "locus YJL092W, strain hpr5, hits give low values", "result": 0.975}, {"measurement": "normalized growth", "setting": "locus YJL095W, strain BCK1 (second series), hits give low values", "result": 0.944}, {"measurement": "normalized growth", "setting": "locus YJL115W, strain asf1, hits give low values", "result": 1.01}, {"measurement": "normalized growth", "setting": "locus YJL129C, strain trk1, hits give low values", "result": "0.76 (active)"}, {"measurement": "normalized growth", "setting": "locus YJL154C, strain vps35, hits give low values", "result": 0.996}, {"measurement": "normalized growth", "setting": "locus YJL164C, strain tpk1, hits give low values", "result": 0.951}, {"measurement": "normalized growth", "setting": "locus YJL166W, strain qcr8, hits give low values", "result": 0.984}, {"measurement": "normalized growth", "setting": "locus YJL187C, strain SWE1, hits give low values", "result": 0.974}, {"measurement": "normalized growth", "setting": "locus YKL160W, strain elf1, hits give low values", "result": 0.962}, {"measurement": "normalized growth", "setting": "locus YKR026C, strain gcn3, hits give low values", "result": 0.983}, {"measurement": "normalized growth", "setting": "locus YKR091W, strain srl3, hits give low values", "result": 0.978}, {"measurement": "normalized growth", "setting": "locus YLL001W, strain dnm1, hits give low values", "result": 0.979}, {"measurement": "normalized growth", "setting": "locus YLL026W, hits give low values", "result": 1}, {"measurement": "normalized growth", "setting": "locus YLL041C, strain sdh2, hits give low values", "result": 0.994}, {"measurement": "normalized growth", "setting": "locus YLR027C, strain aat2, hits give low values", "result": 0.977}, {"measurement": "normalized growth", "setting": "locus YLR221C, strain rsa3, hits give low values", "result": 0.969}, {"measurement": "normalized growth", "setting": "locus YLR258W, strain gsy2, hits give low values", "result": 0.979}, {"measurement": "normalized growth", "setting": "locus YLR262C, strain YPT6 (second series), hits give low values", "result": "0.543 (active)"}, {"measurement": "normalized growth", "setting": "locus YLR320W, strain mms22, hits give low values", "result": "0.806 (active)"}, {"measurement": "normalized growth", "setting": "locus YLR342W, strain FKS1, hits give low values", "result": 0.963}, {"measurement": "normalized growth", "setting": "locus YLR357W, strain rsc2, hits give low values", "result": 1.05}, {"measurement": "normalized growth", "setting": "locus YLR370C, strain arc18, hits give low values", "result": 0.946}, {"measurement": "normalized growth", "setting": "locus YLR384C, strain iki3, hits give low values", "result": 0.981}, {"measurement": "normalized growth", "setting": "locus YML120C, strain ndi1, hits give low values", "result": 0.996}, {"measurement": "normalized growth", "setting": "locus YMR058W, strain fet3, hits give low values", "result": 0.982}, {"measurement": "normalized growth", "setting": "locus YMR125W, strain sto1, hits give low values", "result": 0.993}, {"measurement": "normalized growth", "setting": "locus YMR129W, hits give low values", "result": 0.975}, {"measurement": "normalized growth", "setting": "locus YMR205C, strain PFK2, hits give low values", "result": "0.812 (active)"}, {"measurement": "normalized growth", "setting": "locus YMR231W, strain pep5, hits give low values", "result": 0.987}, {"measurement": "normalized growth", "setting": "locus YNL071W, strain lat1, hits give low values", "result": "0.797 (active)"}, {"measurement": "normalized growth", "setting": "locus YNL209W, strain ssb2, hits give low values", "result": 0.977}, {"measurement": "normalized growth", "setting": "locus YNL248C, strain rpa49, hits give low values", "result": 0.983}, {"measurement": "normalized growth", "setting": "locus YNL322C, strain KRE1 (second series), hits give low values", "result": 1.01}, {"measurement": "normalized growth", "setting": "locus YNR049C, strain mso1, hits give low values", "result": 0.984}, {"measurement": "normalized growth", "setting": "locus YOR001W, strain rrp6, hits give low values", "result": 0.988}, {"measurement": "normalized growth", "setting": "locus YOR070C, strain gyp1, hits give low values", "result": 0.971}, {"measurement": "normalized growth", "setting": "locus YOR080W, strain dia2, hits give low values", "result": 0.994}, {"measurement": "normalized growth", "setting": "locus YOR083W, strain WHI5, hits give low values", "result": 0.953}, {"measurement": "normalized growth", "setting": "locus YOR106W, strain vam3, hits give low values", "result": 0.931}, {"measurement": "normalized growth", "setting": "locus YOR265W, strain rbl2, hits give low values", "result": 0.962}, {"measurement": "normalized growth", "setting": "locus YOR270C, strain vph1, hits give low values", "result": "0.653 (active)"}, {"measurement": "normalized growth", "setting": "locus YOR290C, strain snf2, hits give low values", "result": 0.96}, {"measurement": "normalized growth", "setting": "locus YPL051W, strain arl3, hits give low values", "result": 0.931}, {"measurement": "normalized growth", "setting": "locus YPL078C, strain atp4, hits give low values", "result": 0.967}, {"measurement": "normalized growth", "setting": "locus YPL106C, strain sse1, hits give low values", "result": 1.02}, {"measurement": "normalized growth", "setting": "locus YPL240C, strain hsp82, hits give low values", "result": 0.978}]}]}
